According to ChEMBL document CHEMBL3988442, “University of Dundee, Small-Polar-MMV Screening Library” (2021):

Experiments:
[1] = biological target: T1, Aspartate--tRNA(Asp/Asn) ligase (Mycobacterium tuberculosis (strain ATCC 25618 / H37Rv)) (UniProt P9WFW3); assay: Assay for Asp RNA synthetase-1 from Mycobacterium tuberculosis; assay type: functional; parameters: scale not given: direction of the effect not stated beside the values; conditions: 30 µM; further: in the data most compounds retested in dose-response had high values
T1 sequence (whole entry): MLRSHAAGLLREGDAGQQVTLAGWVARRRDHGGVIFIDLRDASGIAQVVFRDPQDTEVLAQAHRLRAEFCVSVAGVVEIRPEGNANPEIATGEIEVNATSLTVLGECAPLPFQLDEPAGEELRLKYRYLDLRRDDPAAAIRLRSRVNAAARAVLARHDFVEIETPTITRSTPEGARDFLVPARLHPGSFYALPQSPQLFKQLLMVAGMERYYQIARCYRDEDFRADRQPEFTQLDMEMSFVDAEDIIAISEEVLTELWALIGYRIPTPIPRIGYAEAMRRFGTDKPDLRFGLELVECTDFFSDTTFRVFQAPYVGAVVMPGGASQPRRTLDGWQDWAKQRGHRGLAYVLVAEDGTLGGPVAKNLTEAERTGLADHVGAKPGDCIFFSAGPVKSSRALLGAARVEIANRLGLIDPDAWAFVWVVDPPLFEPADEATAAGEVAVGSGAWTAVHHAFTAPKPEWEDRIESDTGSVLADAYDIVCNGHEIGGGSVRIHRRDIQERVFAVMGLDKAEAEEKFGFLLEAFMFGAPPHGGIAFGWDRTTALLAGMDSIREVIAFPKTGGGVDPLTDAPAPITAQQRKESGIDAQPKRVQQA

[2] = biological target: Shiga toxin 2 (Escherichia coli O157:H7) (UniProt P09385+P09386); assay: E. coli 0.157:H7 Shiga Toxin SOP - stx2 screening assay; assay type: functional; parameters: scale not given: direction of the effect not stated beside the values; conditions: 30 µM

| SMILES | Percent Effect [1] [%] | Percent Effect [2] [%] |
| --- | --- | --- |
| CC1CN(CC(=O)Nc2cccnc2)CCN1c1nccs1 (stereo not drawn) | 0.466 | 7.04 |
| Cc1noc(C(C)C)c1C(=O)NCCCN1CCCC1 | 5.49 | -21.7 |
| Cn1cc(C(=O)Nc2ccc3c(c2)CN(C(=O)c2ccco2)CC3)nn1 | 5.79 | -88.9 |
| CCO[C@@H]1CC[C@H]2[C@H]1OCCN2C(=O)C1CCOCC1 | -5.84 | 8.02 |
| CNC(=O)CC1CCN(Cc2nc(-c3ccc(SC)cc3)oc2C)CC1 | -1.17 | -3.87 |
| c1ccc(-n2cc(CN3CCCC(Cn4cncn4)C3)nn2)cc1 (stereo not drawn) | -9.82 | -48.9 |
| Cc1nn(C)c(N(C)C)c1CNCC(O)COc1ccccc1 (stereo not drawn) | -5.92 | -12 |
| CNS(=O)(=O)c1ccc(C(=O)NCCNc2ncccn2)cc1 | -1.6 | 25.5 |
| COc1c(CNC(c2ccc(F)cc2)C(C)(C)C)c(C)nn1C (stereo not drawn) | -1.59 | 40.7 |
| O=C(CC1CN(Cc2ccccc2)CCO1)NC1CCCC1 (stereo not drawn) | -3.53 | 1.42 |
| Cc1nnc2n1CCN(C(=O)COCCOc1ccccc1)C2 | -0.422 | -37.2 |
| CN1CCc2c(C#N)c(NCCCN3CCOCC3)n3cnnc3c2C1 | 5.9 | 5.95 |
| O=C1CCC2(CCN(c3ncc(F)cn3)CC2)N1CCN1CCCC1 | 1.53 | -1.87 |
| CCSCC(C)NCc1nncn1C1CCCCC1 (stereo not drawn) | 1.39 | 13.1 |
| Cc1noc(C2CCN(C(=O)CCNc3ncccn3)CC2)n1 | 0.856 | -36.4 |
| CN(Cc1cn2c(n1)CN(c1ncc(F)cn1)CC2)Cc1ccco1 | 2.34 | -8.28 |
| Cc1ccc(CS(=O)(=O)N2CC[C@H]3[C@H]2CCN3C)cc1 | -3.51 | -4.23 |
| CCc1nnc2n1CCN(C(=O)COCCc1ccccc1)C2 | 3.29 | 24.8 |
| CC(C)CN1CCC(NC(=O)c2ccc(F)cc2I)CC1 | -2.95 | -20.7 |
| Cc1nn(C)c(C)c1C1CCCN1C(=O)CCNc1ncccn1 (stereo not drawn) | 6.63 | 13.4 |

| SMILES | Percent Effect [1] [%] | Percent Effect [2] [%] |
| --- | --- | --- |
| COCCNC(=O)C[C@@H]1COC[C@H]2CN(C(=O)c3cnccn3)C[C@@H]12 | -8.37 | -20.7 |
| CCc1ccc(C(=O)O)cc1S(=O)(=O)Nc1ccc(F)c(C#N)c1 | 4.35 | -1.93 |
| CCOc1ncccc1NC(=O)N1CCN(c2cccc(C)c2C)CC1 | 1.92 | 38.1 |
| O=C(c1ccco1)N1C[C@H]2CCCN(CC3CCOCC3)[C@H]2C1 | 11.5 | 2.22 |
| Cc1cccc(OCCNC(=O)CN2CCCC2Cn2cccn2)c1 (stereo not drawn) | -1.71 | -0.164 |
| O=C(N1CCCO1)[C@@]12CCO[C@@H]1CCN(C1CCCCC1)C2 | -5.76 | -31.5 |
| O=C(NCc1ccccc1-n1cccn1)N1CCN2CCCCC2C1 (stereo not drawn) | -6.8 | 3.68 |
| Cc1nn(C)c(C)c1C1COCCN1C(=O)Cc1cccc(F)c1 (stereo not drawn) | 1.67 | -31 |
| CC(NCc1ccccc1Br)c1ccc2[nH]c(=O)[nH]c2c1 (stereo not drawn) | 5.02 | -5.76 |
| CSc1ccc(S(=O)(=O)N2CCCCC2CCNC(C)=O)cc1 (stereo not drawn) | 7.57 | -4.85 |
| CSc1ccc(C(CN)N2CCc3sccc3C2)cc1 (stereo not drawn) | -1.53 | -31.4 |
| Cc1nc(N2CCCCC2)ncc1-c1cc(O)[nH]n1 | -0.348 | -1.17 |
| CN(C)CCOCC1CN(C(=O)[C@H]2CCCO2)Cc2ccnn2C1 (stereo partly drawn) | 0.379 | -15.2 |
| Cc1ccc(Oc2ccc(NC(=O)NCC3CCOC3)cn2)cc1C (stereo not drawn) | 0.322 | -6.2 |
| CCOc1ncccc1NC(=O)NC1CCCN(c2ncccn2)C1 (stereo not drawn) | 0.879 | -17.5 |
| CCCNCc1cc2c(C)cc(C)cc2n2c(=O)n(C)nc12 | -5.73 | -11.4 |
| Cc1cnn(CC2CCCN2C(=O)c2nccc3ccccc23)c1 (stereo not drawn) | 3.06 | 28 |
| Cc1ccc(F)c(-n2nnc(C(=O)O)c2-c2ccncc2)c1 | 6.35 | -7.89 |
| CCc1nccn1C1CCCN(C(=O)CCc2nccs2)C1 (stereo not drawn) | 2.69 | 16.2 |
